Key:
[1] = biological target: Serine/threonine-protein kinase PLK3 (Homo sapiens) (UniProt Q9H4B4); conditions: at 1 µM
[2] = biological target: Serine/threonine-protein kinase PLK3 (Homo sapiens) (UniProt Q9H4B4); conditions: at 10 µM
[3] = biological target: T1, cAMP-dependent protein kinase catalytic subunit PRKX (Homo sapiens) (UniProt P51817); conditions: at 1 µM
T1 sequence (whole entry): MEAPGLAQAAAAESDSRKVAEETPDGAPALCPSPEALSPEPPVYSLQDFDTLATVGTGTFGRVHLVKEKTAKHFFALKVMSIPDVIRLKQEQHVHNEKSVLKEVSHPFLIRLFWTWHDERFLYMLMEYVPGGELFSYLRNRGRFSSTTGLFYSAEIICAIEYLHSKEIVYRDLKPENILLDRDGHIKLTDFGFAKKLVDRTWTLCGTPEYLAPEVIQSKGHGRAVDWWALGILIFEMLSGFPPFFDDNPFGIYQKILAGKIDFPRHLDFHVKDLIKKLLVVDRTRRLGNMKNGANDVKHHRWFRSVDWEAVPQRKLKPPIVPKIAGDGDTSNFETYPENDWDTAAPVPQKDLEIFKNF

[4] = biological target: T1, cAMP-dependent protein kinase catalytic subunit PRKX (Homo sapiens); conditions: at 10 µM
[5] = biological target: Protein-tyrosine kinase 2-beta (Homo sapiens) (UniProt Q14289); conditions: at 1 µM
[6] = biological target: Protein-tyrosine kinase 2-beta (Homo sapiens) (UniProt Q14289); conditions: at 10 µM
[7] = biological target: Receptor-interacting serine/threonine-protein kinase 2 (Homo sapiens) (UniProt O43353); conditions: at 1 µM
[8] = biological target: Receptor-interacting serine/threonine-protein kinase 2 (Homo sapiens) (UniProt O43353); conditions: at 10 µM
[9] = biological target: Rho-associated protein kinase 1 (Homo sapiens) (UniProt Q13464); conditions: at 1 µM
[10] = biological target: Rho-associated protein kinase 1 (Homo sapiens) (UniProt Q13464); conditions: at 10 µM
[11] = biological target: Rho-associated protein kinase 2 (Homo sapiens) (UniProt O75116); conditions: at 1 µM
[12] = biological target: Rho-associated protein kinase 2 (Homo sapiens) (UniProt O75116); conditions: at 10 µM
[13] = biological target: Proto-oncogene tyrosine-protein kinase receptor Ret (Homo sapiens) (UniProt P07949); conditions: at 1 µM
[14] = biological target: Proto-oncogene tyrosine-protein kinase receptor Ret (Homo sapiens) (UniProt P07949); conditions: at 10 µM
[15] = biological target: Macrophage-stimulating protein receptor (Homo sapiens) (UniProt Q04912); conditions: at 1 µM
[16] = biological target: Macrophage-stimulating protein receptor (Homo sapiens) (UniProt Q04912); conditions: at 10 µM
[17] = biological target: Proto-oncogene tyrosine-protein kinase ROS (Homo sapiens) (UniProt P08922); conditions: at 1 µM
[18] = biological target: Proto-oncogene tyrosine-protein kinase ROS (Homo sapiens) (UniProt P08922); conditions: at 10 µM
[19] = biological target: T2, Tyrosine-protein kinase receptor TYRO3 (Homo sapiens) (UniProt Q06418); conditions: at 1 µM
T2 sequence (whole entry): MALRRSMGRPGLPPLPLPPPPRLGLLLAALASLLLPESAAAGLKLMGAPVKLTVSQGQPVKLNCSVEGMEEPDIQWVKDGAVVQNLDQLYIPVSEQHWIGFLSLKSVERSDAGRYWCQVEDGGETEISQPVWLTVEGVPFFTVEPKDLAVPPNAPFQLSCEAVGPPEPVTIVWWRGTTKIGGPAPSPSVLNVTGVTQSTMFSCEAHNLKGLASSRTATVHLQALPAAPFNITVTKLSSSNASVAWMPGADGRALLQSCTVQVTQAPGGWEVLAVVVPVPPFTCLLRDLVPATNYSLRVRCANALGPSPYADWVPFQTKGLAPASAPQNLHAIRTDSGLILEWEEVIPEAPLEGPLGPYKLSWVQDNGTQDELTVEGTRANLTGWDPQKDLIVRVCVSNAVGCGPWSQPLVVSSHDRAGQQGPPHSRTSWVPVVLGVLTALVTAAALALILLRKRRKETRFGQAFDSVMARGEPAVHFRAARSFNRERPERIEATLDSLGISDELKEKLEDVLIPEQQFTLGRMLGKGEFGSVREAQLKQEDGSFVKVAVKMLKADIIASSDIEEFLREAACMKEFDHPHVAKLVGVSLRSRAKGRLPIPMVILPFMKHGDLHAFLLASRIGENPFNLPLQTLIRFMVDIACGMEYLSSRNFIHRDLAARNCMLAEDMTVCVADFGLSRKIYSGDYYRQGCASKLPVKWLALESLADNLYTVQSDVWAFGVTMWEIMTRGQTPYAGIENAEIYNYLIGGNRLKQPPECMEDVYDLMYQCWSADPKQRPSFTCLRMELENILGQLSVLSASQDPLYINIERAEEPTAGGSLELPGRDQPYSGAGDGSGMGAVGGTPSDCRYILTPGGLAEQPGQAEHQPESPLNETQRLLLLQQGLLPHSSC

[20] = biological target: T2, Tyrosine-protein kinase receptor TYRO3 (Homo sapiens); conditions: at 10 µM

Macrophage-stimulating protein receptor (Homo sapiens), sequence (Q04912 25-304 limits assumed): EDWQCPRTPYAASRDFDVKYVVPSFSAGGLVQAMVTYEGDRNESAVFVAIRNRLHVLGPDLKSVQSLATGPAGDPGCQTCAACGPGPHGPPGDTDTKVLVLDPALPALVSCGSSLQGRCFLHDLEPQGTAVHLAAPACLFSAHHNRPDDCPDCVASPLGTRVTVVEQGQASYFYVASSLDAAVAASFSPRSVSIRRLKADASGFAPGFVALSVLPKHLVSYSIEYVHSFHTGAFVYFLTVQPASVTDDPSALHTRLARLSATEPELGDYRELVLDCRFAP
Macrophage-stimulating protein receptor (Homo sapiens), sequence (Q04912 310-1400 limits assumed): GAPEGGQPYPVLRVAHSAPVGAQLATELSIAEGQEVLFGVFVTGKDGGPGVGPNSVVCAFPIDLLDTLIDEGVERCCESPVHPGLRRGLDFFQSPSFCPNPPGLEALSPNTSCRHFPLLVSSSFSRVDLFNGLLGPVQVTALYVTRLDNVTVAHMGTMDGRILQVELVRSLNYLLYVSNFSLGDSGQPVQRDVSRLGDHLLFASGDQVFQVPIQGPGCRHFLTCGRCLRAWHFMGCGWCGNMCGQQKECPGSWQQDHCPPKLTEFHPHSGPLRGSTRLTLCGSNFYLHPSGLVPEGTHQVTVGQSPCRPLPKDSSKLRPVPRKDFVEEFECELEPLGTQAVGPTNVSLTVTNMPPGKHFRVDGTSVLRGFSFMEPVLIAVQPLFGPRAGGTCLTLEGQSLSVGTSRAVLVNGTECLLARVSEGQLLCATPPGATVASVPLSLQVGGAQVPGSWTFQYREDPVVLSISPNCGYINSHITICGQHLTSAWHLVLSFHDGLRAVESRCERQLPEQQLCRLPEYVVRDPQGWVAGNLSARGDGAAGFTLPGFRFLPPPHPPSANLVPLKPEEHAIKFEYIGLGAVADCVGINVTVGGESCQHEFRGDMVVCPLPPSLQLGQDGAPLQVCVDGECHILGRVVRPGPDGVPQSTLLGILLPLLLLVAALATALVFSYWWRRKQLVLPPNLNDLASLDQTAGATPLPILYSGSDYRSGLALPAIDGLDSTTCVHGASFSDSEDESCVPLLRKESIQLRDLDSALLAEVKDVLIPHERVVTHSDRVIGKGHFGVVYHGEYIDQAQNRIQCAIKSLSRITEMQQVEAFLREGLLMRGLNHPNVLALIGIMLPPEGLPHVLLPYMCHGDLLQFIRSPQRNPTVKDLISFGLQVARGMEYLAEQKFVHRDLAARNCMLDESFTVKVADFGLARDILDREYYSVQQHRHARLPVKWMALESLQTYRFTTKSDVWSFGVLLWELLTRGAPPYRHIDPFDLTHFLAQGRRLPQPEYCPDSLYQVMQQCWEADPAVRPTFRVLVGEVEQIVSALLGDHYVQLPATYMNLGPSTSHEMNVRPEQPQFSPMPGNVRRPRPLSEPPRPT
Rho-associated protein kinase 1 (Homo sapiens), sequence (Q13464 2-1354 limits assumed): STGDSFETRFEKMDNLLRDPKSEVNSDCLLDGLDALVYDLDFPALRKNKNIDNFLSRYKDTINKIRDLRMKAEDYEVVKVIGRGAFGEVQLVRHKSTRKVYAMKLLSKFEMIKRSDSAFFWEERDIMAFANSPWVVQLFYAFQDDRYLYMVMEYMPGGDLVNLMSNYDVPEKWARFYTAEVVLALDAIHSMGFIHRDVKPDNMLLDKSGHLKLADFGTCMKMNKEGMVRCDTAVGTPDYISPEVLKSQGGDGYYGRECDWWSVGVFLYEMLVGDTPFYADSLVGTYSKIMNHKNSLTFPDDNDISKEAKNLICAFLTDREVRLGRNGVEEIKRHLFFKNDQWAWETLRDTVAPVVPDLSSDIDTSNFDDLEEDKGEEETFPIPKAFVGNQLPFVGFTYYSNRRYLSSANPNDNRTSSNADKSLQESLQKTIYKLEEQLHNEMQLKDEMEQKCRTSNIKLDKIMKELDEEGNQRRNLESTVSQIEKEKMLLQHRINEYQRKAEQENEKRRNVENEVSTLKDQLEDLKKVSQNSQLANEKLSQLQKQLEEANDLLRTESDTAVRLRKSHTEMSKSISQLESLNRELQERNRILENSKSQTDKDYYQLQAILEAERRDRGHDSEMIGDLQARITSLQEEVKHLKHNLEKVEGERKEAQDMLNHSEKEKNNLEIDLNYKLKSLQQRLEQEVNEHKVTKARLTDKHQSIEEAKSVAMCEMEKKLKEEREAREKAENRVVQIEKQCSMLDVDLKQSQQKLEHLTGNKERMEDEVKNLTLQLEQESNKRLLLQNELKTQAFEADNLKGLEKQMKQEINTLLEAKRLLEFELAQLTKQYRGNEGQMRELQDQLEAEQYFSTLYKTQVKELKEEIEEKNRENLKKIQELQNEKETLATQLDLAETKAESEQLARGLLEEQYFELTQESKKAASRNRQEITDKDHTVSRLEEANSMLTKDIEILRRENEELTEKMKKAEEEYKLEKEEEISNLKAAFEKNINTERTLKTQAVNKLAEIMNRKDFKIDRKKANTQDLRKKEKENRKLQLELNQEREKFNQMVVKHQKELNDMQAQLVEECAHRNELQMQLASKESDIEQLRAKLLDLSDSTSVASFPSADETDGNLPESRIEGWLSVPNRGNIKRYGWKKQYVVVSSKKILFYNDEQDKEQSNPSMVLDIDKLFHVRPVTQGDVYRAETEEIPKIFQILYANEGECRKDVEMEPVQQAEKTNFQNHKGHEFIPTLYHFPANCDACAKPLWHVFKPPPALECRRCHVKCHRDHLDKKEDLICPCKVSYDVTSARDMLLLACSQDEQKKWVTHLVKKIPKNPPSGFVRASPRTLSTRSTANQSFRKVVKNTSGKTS
Proto-oncogene tyrosine-protein kinase ROS (Homo sapiens), sequence (P08922 whole entry): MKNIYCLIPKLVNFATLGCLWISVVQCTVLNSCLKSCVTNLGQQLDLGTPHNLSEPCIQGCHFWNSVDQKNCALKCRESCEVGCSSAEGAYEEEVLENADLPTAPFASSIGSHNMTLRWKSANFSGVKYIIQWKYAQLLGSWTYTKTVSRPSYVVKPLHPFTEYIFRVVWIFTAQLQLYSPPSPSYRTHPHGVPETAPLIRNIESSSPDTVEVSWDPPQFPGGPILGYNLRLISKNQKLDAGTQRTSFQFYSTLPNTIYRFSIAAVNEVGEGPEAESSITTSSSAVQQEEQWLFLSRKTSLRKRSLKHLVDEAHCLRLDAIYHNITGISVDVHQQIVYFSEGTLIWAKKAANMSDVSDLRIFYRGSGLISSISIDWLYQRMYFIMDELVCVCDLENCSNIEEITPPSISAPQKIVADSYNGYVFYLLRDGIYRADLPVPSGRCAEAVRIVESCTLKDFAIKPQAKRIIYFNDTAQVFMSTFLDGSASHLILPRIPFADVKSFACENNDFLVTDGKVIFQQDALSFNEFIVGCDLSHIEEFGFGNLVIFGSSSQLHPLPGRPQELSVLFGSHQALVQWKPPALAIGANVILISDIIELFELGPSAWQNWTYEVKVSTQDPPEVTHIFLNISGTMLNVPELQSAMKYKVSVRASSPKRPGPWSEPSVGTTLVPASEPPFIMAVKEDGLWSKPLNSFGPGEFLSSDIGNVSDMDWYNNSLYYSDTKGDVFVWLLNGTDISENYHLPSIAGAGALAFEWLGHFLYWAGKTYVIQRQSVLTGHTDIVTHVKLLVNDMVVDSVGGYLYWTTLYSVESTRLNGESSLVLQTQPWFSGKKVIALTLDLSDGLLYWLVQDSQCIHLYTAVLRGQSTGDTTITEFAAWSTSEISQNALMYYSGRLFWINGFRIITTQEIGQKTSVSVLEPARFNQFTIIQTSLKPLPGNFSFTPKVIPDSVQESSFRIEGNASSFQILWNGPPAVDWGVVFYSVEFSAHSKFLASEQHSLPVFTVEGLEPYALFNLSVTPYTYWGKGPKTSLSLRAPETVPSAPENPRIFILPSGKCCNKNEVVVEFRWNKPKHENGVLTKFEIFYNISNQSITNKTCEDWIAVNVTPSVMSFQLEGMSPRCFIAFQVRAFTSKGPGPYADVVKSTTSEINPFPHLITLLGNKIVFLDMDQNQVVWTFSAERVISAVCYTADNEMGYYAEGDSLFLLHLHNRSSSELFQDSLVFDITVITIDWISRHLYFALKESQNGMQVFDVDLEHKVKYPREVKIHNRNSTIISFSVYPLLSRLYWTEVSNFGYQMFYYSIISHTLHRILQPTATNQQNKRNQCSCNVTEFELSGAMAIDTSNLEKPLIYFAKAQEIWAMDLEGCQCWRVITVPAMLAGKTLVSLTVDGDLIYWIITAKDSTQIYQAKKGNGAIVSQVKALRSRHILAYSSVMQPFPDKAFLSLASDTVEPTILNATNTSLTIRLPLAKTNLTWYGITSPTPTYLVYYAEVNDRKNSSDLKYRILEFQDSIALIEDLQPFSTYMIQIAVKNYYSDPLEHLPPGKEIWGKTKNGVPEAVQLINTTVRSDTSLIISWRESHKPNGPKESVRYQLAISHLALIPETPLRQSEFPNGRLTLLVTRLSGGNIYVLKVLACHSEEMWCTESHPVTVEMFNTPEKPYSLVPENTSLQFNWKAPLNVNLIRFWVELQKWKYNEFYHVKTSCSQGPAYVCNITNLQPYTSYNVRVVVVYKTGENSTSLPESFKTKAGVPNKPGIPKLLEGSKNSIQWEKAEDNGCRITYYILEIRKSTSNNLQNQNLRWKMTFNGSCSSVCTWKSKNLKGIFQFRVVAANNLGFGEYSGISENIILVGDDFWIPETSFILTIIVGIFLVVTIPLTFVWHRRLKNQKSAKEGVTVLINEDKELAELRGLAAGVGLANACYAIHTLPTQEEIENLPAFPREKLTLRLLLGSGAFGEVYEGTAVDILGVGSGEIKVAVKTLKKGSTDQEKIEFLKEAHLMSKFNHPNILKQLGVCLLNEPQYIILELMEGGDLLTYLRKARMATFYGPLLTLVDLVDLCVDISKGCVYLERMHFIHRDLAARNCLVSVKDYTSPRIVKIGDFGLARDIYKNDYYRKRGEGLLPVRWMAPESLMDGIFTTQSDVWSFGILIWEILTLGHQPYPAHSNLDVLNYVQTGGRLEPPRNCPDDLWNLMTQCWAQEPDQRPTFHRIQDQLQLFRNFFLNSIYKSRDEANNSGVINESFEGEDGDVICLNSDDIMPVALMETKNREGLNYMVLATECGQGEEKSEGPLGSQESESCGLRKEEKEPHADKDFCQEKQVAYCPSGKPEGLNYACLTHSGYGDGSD

| SMILES | residual activity [1] | residual activity [2] [%] | residual activity [3] [%] | residual activity [4] [%] | residual activity [5] [%] | residual activity [6] [%] | residual activity [7] [%] | residual activity [8] [%] | residual activity [9] [%] | residual activity [10] [%] | residual activity [11] [%] | residual activity [12] [%] | residual activity [13] [%] | residual activity [14] [%] | residual activity [15] [%] | residual activity [16] [%] | residual activity [17] [%] | residual activity [18] [%] | residual activity [19] [%] | residual activity [20] [%] |
| --- | --- | --- | --- | --- | --- | --- | --- | --- | --- | --- | --- | --- | --- | --- | --- | --- | --- | --- | --- | --- |
| O=C1NC(=O)c2cc(Nc3ccc(F)cc3)c(Nc3ccc(F)cc3)cc21 | 92% (inactive) | 80 | 90 | 48 | 119 | 81 | 76 | 42 | 108 | 123 | 101 | 78 | 91 | 86 | 104 | 76 | 94 | 92 | 94 | 97 |
| c1ccc(-c2n[nH]c3c2oc2ccccc23)cc1 | 100% (inactive) | 90 | 88 | 94 |  |  | 97 | 64 | 114 | 126 | 97 | 75 | 74 | 47 | 58 | 73 | 97 | 93 | 79 | 62 |
| O=C1NC(=O)/C(=C/c2ccc3c(c2)OC(F)(F)O3)S1 | 94% (inactive) | 96 | 88 | 77 | 135 | 101 | 99 | 83 | 95 | 116 | 113 | 89 | 91 | 98 | 100 | 77 | 105 | 108 | 96 | 105 |
| Cc1cc(Nc2nc(-c3ccccc3)nc3ccccc23)n[nH]1 |  |  | 81 | 38 | 20 | 4 |  | 63 | 120 | 94 |  | 98 | 2 | 0 | 79 | 54 |  | 40 | 98 | 53 |
| O=C1Nc2ccc(Br)cc2/C1=C\c1cc2c([nH]1)CCCC2 |  |  | 113 | 102 | 75 | 49 |  |  | 119 | 116 | 101 | 82 | 74 | 69 | 116 | 84 |  | 80 |  |  |
| CCN(CC)C(=O)c1ccc(Nc2nc(OCC3CCCCC3)c3nc[nH]c3n2)cc1 | 101% (inactive) |  | 101 | 23 | 22 | 0 | 74 | 41 |  | 23 | 33 | 4 | 3 | 0 | 72 | 42 | 95 |  |  | 53 |
| O=c1c2ccccc2[nH]c(=S)n1CCN1CCC(=C(c2ccc(F)cc2)c2ccc(F)cc2)CC1 | 98% (inactive) | 89 | 87 | 52 | 136 | 91 | 100 | 101 | 114 | 127 | 109 | 86 | 104 | 108 | 72 | 78 | 98 | 99 | 82 | 102 |
| c1ccc(-c2n[nH]cc2-c2ccnc3ccccc23)nc1 | 99% (inactive) | 94 | 96 | 94 | 109 | 96 | 29 | 16 |  | 127 | 93 | 76 | 104 | 91 |  |  | 98 | 93 | 93 | 75 |
| CC(=O)c1ccc(N2CCOCC2)cc1O | 90% (inactive) | 92 | 106 | 95 |  | 103 | 95 | 81 |  |  | 92 | 87 | 99 | 109 | 91 | 77 | 94 | 98 | 86 | 106 |
| Cc1nc2cc3nc(-c4cccs4)cnc3cc2n1C | 101% (inactive) | 105 | 108 | 101 | 123 | 87 | 84 | 49 | 102 | 107 | 113 | 93 | 65 | 35 | 106 | 97 | 109 | 112 | 98 | 79 |
| N#CCCc1ccc2c(c1)-c1[nH]c3ccc([N+](=O)[O-])cc3c1CC(=O)N2 | 100% (inactive) | 82 | 72 | 25 | 19 | 9 | 18 | 10 | 52 | 24 | 8 | 7 | 80 | 49 |  |  |  |  | 75 | 59 |
| Oc1ccc(-c2nc(-c3ccc(F)cc3)c(-c3ccncc3)[nH]2)cc1 | 109% (inactive) | 90 |  |  | 111 | 86 | 24 | 14 | 117 | 100 | 95 | 36 | 101 | 47 | 84 | 68 | 115 | 104 | 103 | 81 |
| c1ccc2c(-c3ccncc3)c[nH]c2c1 | 91% (inactive) | 94 | 48 | 16 |  | 93 | 87 | 59 |  | 78 | 37 | 6 | 103 | 101 | 96 | 65 | 88 | 92 | 91 | 97 |
| O=C1Nc2ccccc2/C1=C1/Nc2ccccc2/C1=N\OCCC(O)CO (stereo not drawn) |  |  | 66 | 41 | 7 | 2 | 58 | 50 | 114 | 98 |  |  | 2 | -1 | 75 | 61 |  |  | 52 | 46 |
| COc1cc2ncnc(Nc3ccc(NC(=O)c4ccccc4)cc3)c2cc1OC | 102% (inactive) | 97 |  | 91 | 134 | 75 | 110 | 77 |  |  |  | 82 | 56 | 12 | 87 | 74 | 109 | 102 | 94 | 76 |
